TDP1 inh: qHTS Assay for Inhibitors of Tyrosyl-DNA Phosphodiesterase (TDP1) | Tyrosyl-DNA phosphodiesterase 1 (Homo sapiens), Q9NUW8 | recombinant TDP1, AlphaScreen DNA substrate cleavage | Potency, µM (highest dose often 130 µM), for the others: top-dose activity change, negative = inhibition, actives largely listed as inhibitors | hit rate 0.28% among 350,000; note: potency is the fitted concentration of half-maximal effect; % is set by controls: 0 for no effect and ±100 for the full control effect; nearly all actives have a fitted effect of over 40% in size
Target sequence (Q9NUW8 whole entry, looked up): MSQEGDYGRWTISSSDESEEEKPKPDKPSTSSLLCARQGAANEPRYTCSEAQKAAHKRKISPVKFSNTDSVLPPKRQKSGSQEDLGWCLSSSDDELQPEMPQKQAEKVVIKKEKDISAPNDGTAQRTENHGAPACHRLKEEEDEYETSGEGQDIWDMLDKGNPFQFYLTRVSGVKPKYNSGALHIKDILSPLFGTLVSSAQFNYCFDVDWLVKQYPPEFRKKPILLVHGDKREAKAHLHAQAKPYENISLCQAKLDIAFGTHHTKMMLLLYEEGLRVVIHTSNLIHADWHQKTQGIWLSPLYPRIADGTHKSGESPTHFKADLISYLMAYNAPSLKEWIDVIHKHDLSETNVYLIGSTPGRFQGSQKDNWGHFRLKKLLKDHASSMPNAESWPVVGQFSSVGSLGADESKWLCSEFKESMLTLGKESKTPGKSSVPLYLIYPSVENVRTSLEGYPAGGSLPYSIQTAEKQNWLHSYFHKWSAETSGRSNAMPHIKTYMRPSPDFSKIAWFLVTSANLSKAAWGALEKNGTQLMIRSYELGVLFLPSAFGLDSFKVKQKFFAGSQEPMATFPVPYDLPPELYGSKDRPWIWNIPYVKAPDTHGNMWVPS
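Steps: enzyme plus compound, 15 min RT; add biotin/phosphotyrosine-FITC oligonucleotide (15 nM final), react 5 min; add donor/acceptor beads (10 ug/ml final), 10 min; read AlphaScreen. Tdp1 at 1 nM final.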
Pol kappa inh-1: qHTS for Inhibitors of Polymerase Kappa | DNA polymerase kappa (Homo sapiens), Q9UBT6 | purified Pol kappa, fluorescent DNA synthesis assay, 10 min | Potency, µM (highest dose often 107 µM), for inactives: top-dose activity, negative = inhibition, most hits filed as inhibitors | hit rate 0.53% among 400,000 | AID 588579, 2011; note: potency is the fitted concentration of half-maximal effect; % is set by controls: 0 for no effect and ±100 for the full control effect
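Inhibition of 10 nM Pol kappa is measured by a fluorescent read-out at 0 and 10 min following addition of 50 nM substrate (final), with a 15-min room-temperature compound preincubation.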
Pol eta inh-1: qHTS for Inhibitors of Polymerase Eta; recombinant Pol eta, fluorescent DNA replication assay; AID 588591, 2011; hit rate 1.2% among 390,000; Potency, µM (series often up to 114 µM), without a hit: at the highest dose activity change, negative = inhibition, actives largely listed as inhibitors; note: potency is the fitted concentration of half-maximal effect; % is set by controls: 0 for no effect and ±100 for the full control effect
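Fluorescent replication assay: 50 nM final substrate added after a 15 min room-temperature compound preincubation with 10 nM enzyme. Signal taken at 0 min and again at 10 min.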
POLI inh: qHTS for Inhibitors of Polymerase Iota | hit rate 1% among 390,000 | DNA polymerase iota (Homo sapiens), Q9UNA4 | Pol iota fluorescent replication assay, 10 min | Potency, µM (highest dose often 115 µM), inactives show top-dose activity, negative = inhibition, actives largely listed as inhibitors; note: potency is the fitted concentration of half-maximal effect
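Fluorescent replication assay read twice, at 0 min and 10 min after adding 50 nM (final) substrate. Enzyme (10 nM) and compounds were first incubated 15 min at room temperature; enzyme-free buffer wells were negative controls.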
POLB inh: qHTS Assay for Inhibitors of DNA Polymerase Beta | Pol beta primer extension/strand displacement, fluorescence kinetic | Potency, µM (series often up to 114 µM), inactives show at the top dose activity change, negative = inhibition, most hits filed as inhibitors | hit rate 1.3% among 340,000 | AID 485314, 2010; note: potency is the fitted concentration of half-maximal effect; % is set by controls: 0 for no effect and ±100 for the full control effect
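Reaction started by 50 nM substrate onto compound-treated Pol beta (10 nM, 15 min preincubation, room temperature); plates read at 0 min and 10 min. Normalized concentration-effect data fitted by four-parameter Hill equation.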
PGK validate: qHTS for inhibitors of Phosphogylcerate Kinase: Hit Validation Screen. AID 686980, 2013. shares compounds with Pol kappa inh-1. hit rate 79% among 500. TbPGK coupled GAPDH assay, Kinase-Glo luminescence. Potency, µM (series often up to 57.5 µM), for inactives: at the highest dose activity change, negative = inhibition, hits mostly inhibitors; note: potency is the fitted concentration of half-maximal effect; % is set by controls: 0 for no effect and ±100 for the full control effect; nearly all actives have a fitted effect of over 65% in size
POLI cherry-pick: qHTS for Inhibitors of Polymerase Iota: Confirmatory Assay for Cherry-picked Compounds; AID 720496, 2013; Potency, µM, most hits filed as inhibitors; Pol iota primer extension, TAMRA/BHQ fluorescence; shares compounds with Pol kappa inh-1; hit rate 77% among 1,500; note: potency is the fitted concentration of half-maximal effect
GALK inh confirm: Confirmation Assay for Inhibitors of Human Galactokinase (GALK) | shares compounds with Pol eta inh-1 | purified GALK, Kinase-Glo ATP depletion luminescence | Potency, µM (titrated, usually from 115 µM), inactives show at the top dose activity, negative = inhibition, usual class: inhibitors | hit rate 70% among 150 | AID 2015, 2009
Redox cycling: Confirmatory Assay for Inhibitors of Human Galactokinase (GALK): Phenol-HRP redox assay counterscreen | Phenol red-HRP H2O2 redox cycling, absorbance 600 nm | shares compounds with Pol eta inh-1 | Potency, µM (series often up to 115 µM), for the others: at the highest dose activity change, negative = H2O2 signal, usual class: inhibitors | hit rate 40% among 150
HEK293 viability: Secondary Assay for Inhibitors of Human Galactokinase (GALK): HEK-293 Cell Viability Assay; shares compounds with Pol eta inh-1; HEK-293 viability, ATP luminescence (CellTiter-Glo), 24/48 h; Potency, µM (titrated, usually from 46.1 µM), for the others: at the top dose activity change, negative = cytotoxicity, most hits filed as inhibitors; hit rate 10% among 170; AID 2547, 2010; note: potency is the fitted concentration of half-maximal effect; % is set by controls: 0 for no effect and ±100 for the full control effect
Pol kappa inh-2: qHTS for Inhibitors of Polymerase Kappa: Confirmatory Assay for Cherry-picked Compounds; shares compounds with Pol eta inh-1; purified Pol-kappa, fluorescent strand-displacement substrate; Potency, µM, actives largely listed as inhibitors; hit rate 76% among 920; note: potency is the fitted concentration of half-maximal effect
Pol eta inh-2: qHTS for Inhibitors of Polymerase Eta: Confirmatory Assay for Cherry-picked Compounds; shares compounds with Pol eta inh-1; Pol eta primer extension, TAMRA/BHQ fluorescence, 10 min; Potency, µM, usual class: inhibitors; hit rate 64% among 2,600; AID 720502, 2013; note: potency is the fitted concentration of half-maximal effect
Active calls of the source: *; ? = inconclusive; / = no result shown; [ ] = another dose, or the depositor's remark. Rows were chosen to be rich in hits. Some 2.4% of all compounds tested hit in one or more screens of this group. Calls come from the whole dose curve; as a rule, active = well fitted curve in the direction sought with a large enough effect; inconclusive = small, poorly fitted or top-dose-only effect, or another doubt; inactive = no such curve, though single readings can be large; an effect the other way counts as inactive or inconclusive.

SMILES	TDP1 inh	Pol kappa inh-1	Pol eta inh-1	POLI inh	POLB inh	POLI cherry-pick	Pol eta inh-2	others
Cn1c(=O)c(-c2cc(=O)[nH][nH]2)c(O)c2ccccc21	-9%	-29%	-8%	73%	?	/	/
Nc1nc(=S)c2ncn(C3OC(CO)C(O)C3O)c2[nH]1 (stereo not drawn)	?	?	4µM*	?	0.16µM*	34*	27*	PGK validate=12µM*;Pol kappa inh-2=15*
Cc1ccc([N+](=O)[O-])cc1S(=O)(=O)Nc1ccc(C(=O)NCc2ccccn2)cc1	/	?	?	?	/	/	?
CCc1ccc(N=C2NC(=O)/C(=C/c3cc(Br)c(OCC(=O)O)c(OC)c3)S2)cc1	-8%	?	35µM*	40µM*	16µM*	67*	85*	Pol kappa inh-2=47*
O=[N+]([O-])c1ccc2c([N+](=O)[O-])ccc3c2c1CC3	/	/	14µM*	/	/	/	76*
Oc1ccc(/C=N/N=C/c2ccc(O)c(O)c2)cc1O	/	0.89µM*	0.71µM*	1.3µM*	0.45µM*	6.7*	4.3*	PGK validate=1.3µM*;Pol kappa inh-2=4.7*
O=C1C2=C(S[C@@H]3O[C@H](CO)[C@@H](O)[C@H](O)[C@H]3O2)C(=O)c2ccccc21	-1%	/	/	/	/	/	/
Cc1cccc2cc(C(c3nnnn3C(C)(C)C)N(Cc3ccco3)CC3CCCO3)c(=O)[nH]c12 (stereo not drawn)	/	45µM*	7.9µM*	16µM*	32µM*	17*	19*	PGK validate=1.8µM*
Cn1c(=O)c2sccc2n2c(CCCC(=O)Nc3ccc(Oc4ccccc4)cc3)nnc12	3%	-7%	-9%	-4%	32%	/	/
CCC(C)[C@H](NC(=O)N1CC(=O)Nc2ccccc21)C(=O)N1CCC[C@@H]1C(=O)O (stereo partly drawn)	/	-2%	-11%	-17%	-2%	/	/
O=c1c(O)c(-c2ccc(O)c(O)c2)oc2cc(O)ccc12	-8%	2.8µM*	1.6µM*	2.5µM*	/	6.7*	7.6*	Pol kappa inh-2=8.4*
O=C(O)C(C(=O)/C=C/c1ccco1)=C1SCCS1	20µM*	45µM*	8.9µM*	4µM*	25µM*	53*	48*
O=c1cc(N2CCNCC2)nc2sc(-c3ccncc3)nn12	/	/	/	/	/	27*	76*
Oc1cc2c(c(Cl)c1O)CCNC[C@H]2c1ccccc1	13%	-13%[19.4 µM]	/	/	/	/	/
Cc1cc(NC(=O)Cc2cccs2)no1	/	22µM*	22µM*	7.9µM*	8.9µM*	15*	19*
COc1ccccc1-c1nc2c(c(SCC(=O)Nc3ccc(C)c(C)c3)n1)Cc1c(CO)cnc(C)c1O2	10%	-11%	?	-2%	0%	?	?
NN=C1c2ccccc2C(=O)C1C(=O)C(c1ccccc1)c1ccccc1 (stereo not drawn)	/	22µM*	?	40µM*	/	75*	85*	Pol kappa inh-2=17*
COC(=O)c1cc(C)nc2c1C(=O)C(=O)C=C2N1CCOCC1	-4%	-10%	4.5µM*	1.3µM*	-8%	6*	5.4*	PGK validate=4.6µM*;GALK inh confirm=5.3µM*;Redox cycling=2.7µM*;HEK293 viability=8.9µM*
O=C(COc1ccc(Cl)cc1Cl)NCc1ccco1	1%	-13%	0%	-2%	18%	/	/
O=c1cc(-c2ccc(O)cc2)oc2cc(O)c(C3OC(CO)C(O)C(O)C3O)c(O)c12 (stereo not drawn)	-3%	40µM*	20µM*	35µM*	8.9µM*	34*	24*
Cc1ccc(-c2nc3c(c(SCC(=O)Nc4cccc(C(=O)O)c4)n2)Cc2cccc(C)c2O3)cc1	/	?	/	?	1.8µM*	8.4*	85*	Pol kappa inh-2=3.8*
Cc1ccc(-n2ncc(C(=O)NCCN3CCc4ccccc4C3)c2C2CCNCC2)cc1C	0%	-2%	-9%	2%	21%	/	/
O=C(Nc1cc(C(F)(F)F)ccc1Cl)c1cc(-c2ccc3c(c2)OCCO3)on1	1%	-2%	-8%	30%	-18%	/	/
COc1ccc(/C=C2/C(=N)N3N=C(CC(=O)N4CCCC4)SC3=NC2=O)cc1	6%	-13%	?	17%	4%	/	/
Cc1ccc(NCc2ccc(O)c3ncccc23)c(F)c1	1%	/	/	/	/	/	/
COc1ccc(Cn2c(=O)c3cccnc3n(CC(=O)Nc3c(C)cc(C)cc3C)c2=O)cc1	1%	9%	-13%	47%	36%	/	/
c1ccc(-c2csc3ncnc(N4CCN(Cc5ccc6c(c5)OCO6)CC4)c23)cc1	/	0%	-26%	-7%	38%	/	/

Screening results (PubChem)
